According to PubChem BioAssay AID1159580 (chemical genetic matrix, 2015):
Several values for one entry are separate records, joined by “and”; a condition that tells them apart may be missing. Equal entries are not always repeated. In all, about 5,500 compounds went through this assay and about 2,000 (36%) were called active. Inconclusive results (about 18%) are left out. Cut-off read from the data, not from the text of the source: active = normalized growth mostly below about 0.91 (no sharp cut-off); inconclusive = no clear call, values can overlap the other calls; inactive = mostly above about 0.92. Some of the results follow.

Test: chemical genetic growth profiling, strain panel (AID 1159580);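 note: tested at 20 µM; growth read once vehicle control cultures reached saturation at 30 °C; 1 = growth at the plate median or of vehicle wells; lower values mean less growth of the strain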
Details: S. cerevisiae deletion strains, growth OD

Measured: normalized growth

CC1(C)C(=O)[C@@H]2O[C@@H]2[C@@]2(C)C1C[C@@H](O)[C@]1(C)C2CC[C@@]2(C)[C@H](c3ccoc3)OC(=O)C3OC321 (stereo partly specified)
inactive: locus YAL021C, strain ccr4, hits give low values 0.981 | locus YAL026C, strain drs2, hits give low values 0.969 | locus YAL030W, strain snc1, hits give low values 0.982 | locus YBL061C, strain skt5, hits give low values 0.989 | locus YBR009C, strain hhf1, hits give low values 1 | locus YBR021W, strain FUR4, hits give low values 0.965 | locus YBR023C, strain chs3, hits give low values 0.998 | locus YBR171W, strain sec66, hits give low values 0.994 | locus YBR229C, strain ROT2, hits give low values 1 | locus YBR231C, strain swc5, hits give low values 0.995 | locus YBR279W, strain paf1, hits give low values 0.987 | locus YCL011C, strain gbp2, hits give low values 0.999 | locus YCL016C, strain dcc1, hits give low values 0.997 | locus YCL029C, strain bik1, hits give low values 0.988 | locus YCL061C, strain MRC1, hits give low values 1.01 | locus YCL069W, strain vba3, hits give low values 0.999 | locus YCR088W, strain abp1, hits give low values 1 | locus YDL005C, strain med2, hits give low values 0.987 | locus YDL035C, strain GPR1, hits give low values 0.998 | locus YDL040C, strain nat1, hits give low values 0.998 | locus YDL074C, strain BRE1, hits give low values 0.972 | locus YDL101C, strain DUN1, hits give low values 1 | locus YDL134C, strain PPH21, hits give low values 0.989 | locus YDL185W, strain tfp1, hits give low values 0.997 | locus YDL192W, strain arf1, hits give low values 0.988 | locus YDR001C, strain nth1, hits give low values 1 | locus YDR069C, strain doa4, hits give low values 0.999 | locus YDR101C, strain arx1, hits give low values 0.971 | locus YDR137W, strain rgp1, hits give low values 1 | locus YDR150W, strain NUM1, hits give low values 1 | locus YDR159W, strain sac3, hits give low values 0.998 | locus YDR162C, strain NBP2, hits give low values 1 | locus YDR195W, strain ref2 0.989 | locus YDR297W, strain sur2, hits give low values 0.99 | locus YDR318W, strain mcm21, hits give low values 0.974 | locus YDR334W, strain swr1, hits give low values 0.989 | locus YDR335W, strain msn5, hits give low values 0.987 | locus YDR388W, hits give low values 0.991 | locus YDR392W, strain spt3, hits give low values 0.984 | locus YDR502C, strain sam2, hits give low values 0.957 | locus YEL003W, strain gim4, hits give low values 1.01 | locus YEL037C, strain rad23, hits give low values 0.988 | locus YEL061C, strain CIN8 (second series), hits give low values 1 | locus YER015W, strain faa2, hits give low values 0.996 | locus YER016W, strain bim1, hits give low values 0.995 | locus YER110C, hits give low values 0.976 | locus YER111C, strain swi4, hits give low values 0.996 | locus YER155C, strain BEM2 (second series), hits give low values 1 | locus YER155C, strain BEM2, hits give low values 1 | locus YER167W, strain BCK2, hits give low values 1.01 | locus YFR010W, strain ubp6, hits give low values 1 | locus YGL078C, strain dbp3, hits give low values 0.985 | locus YGL086W, strain mad1, hits give low values 0.977 | locus YGL167C, strain pmr1, hits give low values 1.01 | locus YGL173C, strain kem1, hits give low values 1 | locus YGL227W, strain vid30, hits give low values 1 | locus YGL240W, strain doc1, hits give low values 1 | locus YGL248W, strain PDE1, hits give low values 0.998 | locus YGL253W, strain hxk2, hits give low values 1 | locus YGR135W, strain pre9, hits give low values 0.952 | locus YGR229C, strain SMI1, hits give low values 0.981 | locus YGR252W, strain gcn5, hits give low values 0.845 | locus YHR013C, strain ard1, hits give low values 0.993 | locus YHR027C, strain rpn1, hits give low values 0.997 | locus YHR030C, strain SLT2, hits give low values 1.02 and 0.977 | locus YHR079C, strain IRE1 (second series), hits give low values 0.991 | locus YHR079C, strain IRE1, hits give low values 0.986 | locus YHR094C, strain hxt1, hits give low values 0.989 | locus YHR129C, strain ARP1, hits give low values 1 | locus YHR142W, strain chs7, hits give low values 0.993 | locus YHR200W, strain rpn10, hits give low values 0.982 | locus YIL066C, strain RNR3, hits give low values 1.01 | locus YIL073C, strain SPO22, hits give low values 0.992 | locus YIL125W, strain kgd1, hits give low values 0.992 | locus YIR030C, strain dcg1, hits give low values 0.994 | locus YJL092W, strain hpr5, hits give low values 1 | locus YJL095W, strain BCK1 (second series), hits give low values 0.994 | locus YJL095W, strain BCK1, hits give low values 0.982 and 0.983 | locus YJL115W, strain asf1, hits give low values 0.989 | locus YJL129C, strain trk1, hits give low values 0.985 | locus YJL134W, strain LCB3, hits give low values 0.997 | locus YJL154C, strain vps35, hits give low values 0.999 | locus YJL164C, strain tpk1, hits give low values 0.981 | locus YJL166W, strain qcr8, hits give low values 0.983 | locus YJL168C, strain set2, hits give low values 0.985 | locus YJL187C, strain SWE1 (second series), hits give low values 0.984
